Compounds without any hit were thinned out: in the full panel of roughly 79,000, 15% have a hit. Unmarked numbers belong to inactive results. Calls of active or inactive are those of the source. Rule as the data show it: active = growth inhibition above about 70%; inactive = the rest.

The assay in a line: NCI Yeast Anticancer Drug Screen. Data for the mec2-1 strain (AID 157). Conditions: S. cerevisiae mec2-1 strain, at 3.7 µM, active compounds read high. Put shortly: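 Strain: mec2-1 (DNA repair/cell cycle alteration). Compound exposure, then growth measured; inhibition expressed relative to vehicle.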
For the compound `CNC(=O)OCc1c(COC(=O)NC)c(C)n(-c2ccc(Cl)c(Cl)c2)c1C`, the growth inhibition was -22%.

Regarding `COc1ccc2nc(N/N=C/c3sccc3C)cc(C)c2c1`, the growth inhibition was 4%.

On to `O=C(O)/C=C\C(=O)NNc1ccc(Br)cc1`, for which the growth inhibition was 90% (active).

With `S=c1[nH]nc(Cc2ccccc2)c(=S)[nH]1`, the growth inhibition was -6%.

Turning to `CCN(CC)CCSc1c2ccccc2nc2cc(NCC(=O)Nc3ccccc3-c3ccccc3NC(=O)CNc3ccc4c(SCCN(CC)CC)c5ccccc5nc4c3)ccc12`, the growth inhibition was 22%.

With `Cc1ccc(N(C=O)c2c([N+](=O)[O-])cc([N+](=O)[O-])c3c2=[N+]([O-])CN=3)cc1`, the growth inhibition is 19%.

As for `COc1ccc(C(=O)OCCc2ccccc2)cc1`, the growth inhibition was -4%.

Regarding `COc1ccc(C(=O)NCCN(C)C)c2nc3ccccc3cc12`, the growth inhibition is 17%.

Consider `NCC(O)CSCc1ccc(Cl)cc1` (configuration not stated), for which the growth inhibition was -2%.

Turning to `CN(C)/N=N/c1nc[nH]c1C(N)=O`, the growth inhibition was 0%.

As for `O=c1[nH]c(=O)n(CCCO)cc1F`, the growth inhibition was -27%.

For the compound `COc1ccc(/C(=N/O)c2ccccc2C2=Nc3ccccc3C(NCc3ccccc3)O2)cc1C` (configuration not stated), the growth inhibition was 0%.

On to `CCCC(=O)OC(OC(=O)CCC)c1ccc([N+](=O)[O-])o1`, for which the growth inhibition was -1%.

As to `O=C(/C(=C/c1ccccc1)CBr)c1ccccc1`, the growth inhibition is 12%.

As to `O=C(Cc1ccccc1F)NC1=C(Cl)C(=O)c2ccccc2C1=O`, the growth inhibition is 45%.

On to `Cc1cccc(N2CCN(C(=O)/C(=C/c3ccccc3)NC(=O)c3ccccc3)CC2)c1`, for which the growth inhibition was 0%.

For the compound `c1cc(Nc2ccc3c(c2)OCO3)c2cc(C3CCCCC3)ccc2n1`, the growth inhibition was -2%.

For the compound `Cc1ccc2nc(N/N=C/c3ccc(C)s3)cc(C)c2c1`, the growth inhibition is -17%.

Turning to `COc1cc(NCCCCCNC(C)C)c2ncccc2c1Cl`, the growth inhibition was 2%.

As for `COc1ccc2cc(CN3CCC(C4CCN(Cc5ccc6cc(OC)ccc6c5)CC4)CC3)ccc2c1`, the growth inhibition was -40%.

With `CC(=O)O/N=C/c1c2ccccc2cc2ccccc12`, the growth inhibition was 2%.

As for `CC[C@@]1(OC(=O)CN(C)C)C(=O)OCc2c1cc1n(c2=O)Cc2cc3ccccc3nc2-1`, the growth inhibition was 23%.

As to `CC1(C)CC(=O)C(C(CC(c2ccccc2)c2cc3c(cc2O)OCO3)C2=C(O)CC(C)(C)CC2=O)=C(O)C1` (configuration not stated), the growth inhibition is -3%.

As for `CCCCCCC(CCl)c1sc(-c2csc(CCNC(=O)OC(C)(C)C)n2)nc1C(=O)OC` (configuration not stated), the growth inhibition is -3%.

With `CCOC(=O)C1=C(C)NC(C)=C(C(=O)OCC)C1c1cccc([N+](=O)[O-])c1`, the growth inhibition is -16%.

In the case of `Cc1ccc2c(/C=C/c3ccc(N(C)C)cc3)ccnc2c1C`, the growth inhibition was -33%.

As to `O=C1C(Br)=CC(Br)(Br)C=C1Br`, the growth inhibition was 28%.
